Results as given in PubChem BioAssay (NCI).
This is part of a sample that, as a whole, favours compounds with a hit. Of some 83,000 tested, about 20% had one in any assay.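 Note: values are percent growth. 100 is the growth of untreated cells, values between 100 and 0 indicate rising inhibition; between -100 and 0 indicates cell death.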 Active and inactive are the calls of the source. Rule for the calls: active = growth percent below 10; inactive = the rest.

Columns and labels:
Assay in all cases: NCI-60 one-dose screen, 48 h (100 = growth as untreated, 0 = no growth, -100 = all killed)
Details in all cases: 10 µM unless noted
NCI-H23 lung = tested on: NCI-H23 lung
NCI-H226 lung = tested on: NCI-H226 lung
NCI-H322M lung = tested on: NCI-H322M lung
HOP-62 NSCLC = tested on: HOP-62 NSCLC
NCI-H460 lung = tested on: NCI-H460 lung
HOP-92 NSCLC = tested on: HOP-92 NSCLC
NCI-H522 lung = tested on: NCI-H522 lung
A549/ATCC NSCLC = tested on: A549/ATCC NSCLC
786-0 renal = tested on: 786-0 renal
COLO 205 colon = tested on: COLO 205 colon

Measured: growth

COc1ccc2nc3cc(Cl)ccc3c(NCCN)c2c1
inactive: NCI-H226 lung 31.8% | HOP-92 NSCLC 70.7%
active: NCI-H23 lung -33.6% | NCI-H322M lung -46% | HOP-62 NSCLC -85.8% | NCI-H460 lung -71.4% | NCI-H522 lung -56.6% | A549/ATCC NSCLC -84.5% | 786-0 renal -88.9% | COLO 205 colon -83.2%

C=C(c1ccc(C(=O)O)cn1)c1cc2c(cc1C)C(C)(C)CCC2(C)C
inactive: NCI-H23 lung 80.3% | NCI-H226 lung 81% | NCI-H322M lung 108% | HOP-62 NSCLC 87.3% | NCI-H460 lung 92.4% | HOP-92 NSCLC 71.5% | NCI-H522 lung 65.4% | A549/ATCC NSCLC 57.3% | 786-0 renal 114% | COLO 205 colon 109%

Cc1ccc(N=Nc2c(N)nn(-c3ccccc3)c2N)cc1
active: NCI-H23 lung 6.74% | NCI-H460 lung 9.76% | NCI-H522 lung -11%
inactive: NCI-H226 lung 76% | NCI-H322M lung 32.7% | HOP-62 NSCLC 64% | HOP-92 NSCLC 86.2% | A549/ATCC NSCLC 29.3% | 786-0 renal 63.7% | COLO 205 colon 16.9%

CC1CN=C(c2cccc(-c3ccc(-c4ccccc4)o3)c2)N1 (stereo not given)
active: NCI-H322M lung 4.39% | NCI-H460 lung -25.5% | HOP-92 NSCLC -13.1% | NCI-H522 lung -64.5% | 786-0 renal -43.6% | COLO 205 colon -82.6%
inactive: NCI-H23 lung 27.6% | NCI-H226 lung 30% | HOP-62 NSCLC 39.9% | A549/ATCC NSCLC 12.2%

COc1cccc(C(=O)OCC(O)C(=O)NC23CC4CC(CC(C4)C2)C3)c1 (stereo not given)
inactive: NCI-H23 lung 102% | NCI-H226 lung 93.5% | NCI-H322M lung 96.4% | HOP-62 NSCLC 104% | NCI-H460 lung 101% | HOP-92 NSCLC 91.7% | NCI-H522 lung 86.1% | A549/ATCC NSCLC 90.1% | 786-0 renal 101% | COLO 205 colon 111%

Cn1c(=O)c2c(nc(NC3=NS(=O)(=O)c4ccccc43)n2Cc2ccccc2)n(C)c1=O
inactive: NCI-H23 lung 92.5% | NCI-H226 lung 88.5% | NCI-H322M lung 101% | HOP-62 NSCLC 93.4% | NCI-H460 lung 102% | HOP-92 NSCLC 94% | NCI-H522 lung 94.1% | A549/ATCC NSCLC 102% | 786-0 renal 101% | COLO 205 colon 120%

CCN1C(=S)N(CC)C2C1NC(=S)N2/N=C/C=C/c1ccccc1OC (stereo not given)
active: NCI-H460 lung 6.8% | NCI-H522 lung -11.3%
inactive: NCI-H23 lung 24.1% | NCI-H226 lung 57% | NCI-H322M lung 45.2% | HOP-62 NSCLC 39.2% | HOP-92 NSCLC 74.6% | A549/ATCC NSCLC 17.7% | 786-0 renal 35.6% | COLO 205 colon 10%

CC1(C)C2CC=C(/C=N/NC(=O)C3CCC(=O)N3)C1C2 (stereo not given)
inactive: NCI-H23 lung 97.7% | NCI-H226 lung 106% | NCI-H322M lung 107% | HOP-62 NSCLC 110% | NCI-H460 lung 102% | HOP-92 NSCLC 99.5% | NCI-H522 lung 99.9% | A549/ATCC NSCLC 104% | 786-0 renal 101% | COLO 205 colon 114%

COc1cc(C2Cc3ncccc3-c3[nH]c(=O)c4cccnc4c32)cc(OC)c1OC (stereo not given)
active: NCI-H460 lung 9.39% | NCI-H522 lung -31% | COLO 205 colon -20%
inactive: NCI-H23 lung 35.3% | NCI-H226 lung 62.8% | NCI-H322M lung 55.5% | HOP-62 NSCLC 21.7% | HOP-92 NSCLC 67.5% | A549/ATCC NSCLC 20.4% | 786-0 renal 33%

CCOC(=O)n1cc(-c2nonc2-c2cn(C)c3ccccc23)c2ccccc21
inactive: NCI-H23 lung 55% | NCI-H226 lung 75.4% | NCI-H322M lung 44% | HOP-62 NSCLC 34.5% | NCI-H460 lung 14.5% | HOP-92 NSCLC 54.4% | NCI-H522 lung 18.4% | A549/ATCC NSCLC 40.1% | 786-0 renal 48% | COLO 205 colon 24.3%

CCCCCCC(CCCC)COC(=O)c1ccc(Cl)cc1 (stereo not given)
inactive: NCI-H23 lung 110% | NCI-H226 lung 92.8% | NCI-H322M lung 111% | HOP-62 NSCLC 119% | NCI-H460 lung 102% | HOP-92 NSCLC 89.5% | NCI-H522 lung 105% | A549/ATCC NSCLC 117% | 786-0 renal 103% | COLO 205 colon 108%

CCNC(=O)Oc1ccc(/C(=C(/C)Cc2ccc(OC)cc2)c2ccc(OCCN3CCCC3)cc2)cc1
inactive: NCI-H23 lung 86.6% | NCI-H226 lung 90.1% | NCI-H322M lung 89% | HOP-62 NSCLC 93% | NCI-H460 lung 55.9% | HOP-92 NSCLC 61.8% | NCI-H522 lung 78.9% | A549/ATCC NSCLC 66.4% | 786-0 renal 68% | COLO 205 colon 33.4%

C#CC#CC#CC#CC#CC#CC#CC#CC[C@H]1OC[C@@H](COC(=O)O[C@@H](C(=O)O[C@H]2C[C@@]3(O)[C@@H](OC(=O)c4ccccc4)[C@@H]4[C@]5(OC(C)=O)CO[C@@H]5C[C@H](O)[C@@]4(C)C(=O)[C@H](OC(C)=O)C(=C2C)C3(C)C)[C@@H](NC(=O)c2ccccc2)c2ccccc2)O1
inactive: NCI-H23 lung 48% | NCI-H226 lung 56.2% | NCI-H322M lung 54.6% | HOP-62 NSCLC 74.4% | NCI-H460 lung 19.2% | HOP-92 NSCLC 79.3% | NCI-H522 lung 71.4% | A549/ATCC NSCLC 52.4% | 786-0 renal 83.3% | COLO 205 colon 29.4%

CCN(CC)c1ccc(/C=N/NC(=O)c2ccc(Nc3ccnc(C(F)(F)F)c3)cc2)c(O)c1
inactive: NCI-H23 lung 31% | NCI-H322M lung 15.3% | HOP-62 NSCLC 25.6% | HOP-92 NSCLC 42.4% | NCI-H522 lung 49.7% | A549/ATCC NSCLC 33.4%
active: NCI-H226 lung -3.5% | NCI-H460 lung -4.66% | 786-0 renal -16.2% | COLO 205 colon -18%
